# Assay results from paper PMC5540273 (PLoS ONE, 2017).
# Key:
# Conditions in all cases: concentration: 1 μM, replicates: in singlicate; n = 1
# MAP3K15 = tested on: MAP3K15
# MAP3K1 = tested on: MAP3K1
# MAP3K2 = tested on: MAP3K2
# MAP3K3 = tested on: MAP3K3
# MAP3K4 = tested on: MAP3K4
# MAP4K2 = tested on: MAP4K2
# MAP4K3 = tested on: MAP4K3
# MAP4K4 = tested on: MAP4K4
# MAP4K5 = tested on: MAP4K5
# MAPKAPK2 = tested on: MAPKAPK2
# 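Note: KINOMEscan kinase panel screen.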
SMILES,%Inh (MAP3K15) [%],%Inh (MAP3K1) [%],%Inh (MAP3K2) [%],%Inh (MAP3K3) [%],%Inh (MAP3K4) [%],%Inh (MAP4K2) [%],%Inh (MAP4K3) [%],%Inh (MAP4K4) [%],%Inh (MAP4K5) [%],%Inh (MAPKAPK2) [%]
CN(c1ccc(NC(=O)Nc2cccc(Cl)c2)cc1)c1ccnc(N)n1.Cl [GW830707],0,0,0,23,0,10,0,0,16,0
Nc1ncc(-c2ccc3nccc(-c4ccncc4)c3c2)cc1S(=O)(=O)N1CCCCC1 [GSK1693850],0,9,0,1,14,16,0,5,6,5
Nc1cccc(-c2ccc3c(N)n[nH]c3c2)c1 [GSK2193613],0,100,0,0,4,91.1,1,19,0,0
COc1cccc(-c2nc(-c3ccccc3)[nH]c2-c2ccncc2)c1 [SB-610250],0,16,9,0,0,0,0,1,0,17
CN1CCN(Cc2ccc(NC(=O)Nc3ccc(N(C)c4ccnc(Nc5ccc(CS(C)(=O)=O)cc5)n4)cc3)cc2)CC1.Cl [GW827654],100,37,59,61,96,67,95.5,95.8,82,0
COc1ccc(C2=C(Nc3cccc(O)c3)C(=O)NC2=O)cc1 [SB-390766],0,24,0,0,0,0,0,0,0,0
COc1cccc(CC(=O)N2CCc3cc(-c4cn(C)c5ncnc(N)c45)ccc32)c1 [GSK2608899],13,20,82,49,77,38,78,0,84,21
COc1cccc2c(-c3ccncc3)c(-c3ccc(F)cc3)nn12 [GW468513],0,5,3,0,6,0,0,33,2,13
Fc1cc(Cl)ccc1Nc1ccnc2cc(-c3ccc(CN4CCOCC4)o3)ccc12 [GW560109],23,38,0,0,0,0,72,25,11,7
CN(C)CCNS(=O)(=O)c1ccc(-c2ccnc3[nH]ccc23)cc1 [GSK977620],14,11,49,19,0,11,31,20,8,0
CC(C)(C)c1ccc(C(=O)Nc2cn3cc(-n4ccnc4)ccc3n2)cc1,68,12,17,0,15,30,0,6,0,0
Cc1ccc(C)c(NC(=O)Nc2ccc(C)c(-c3ccc(C(=O)Nc4ccncc4)cc3)c2)c1 [GSK1398473],83,9,30,0,43,0,2,9,5,5
Fc1cc(Cl)ccc1Nc1ccnc2cc(-c3ccc(CN4CCSCC4)o3)ccc12 [GW560106],0,6,0,0,0,0,8,40,50,5
COc1cccc(NC(=O)NCCNc2ccnc(Nc3ccc(F)cc3)n2)c1 [GSK1379879],0,1,0,0,36,0,10,0,0,20
CNc1nccc(-c2ccc3c(N)n[nH]c3c2)n1 [GSK2206003],0,14,0,0,0,54,0,13,0,0
CN(c1ccc(F)c(NC(=O)c2cccc(OC(C)(C)C#N)c2Cl)c1)c1ccc2nc(NC(=O)C3CC3)sc2n1,0,0,0,15,0,0,0,75,0,0
CC(C)NCC(Cc1ccccc1)NC(=O)c1cc(Br)c(-c2ccnc3[nH]ccc23)s1.Cl.Cl (centres unmarked) [GSK1383281],0,0,34,0,0,0,0,27,0,0
CCn1c(-c2nonc2N)nc2c(-c3ccccc3)ncc(OCCCN)c21.O=C(O)C(F)(F)F.O=C(O)C(F)(F)F [GSK260205],0,17,98.2,97.7,6,3,0,76,5,13
Cl.Cl.NCC(NC(=O)c1cc(-c2cccnc2)c(-c2ccnc3[nH]ccc23)s1)c1ccccc1 (centres unmarked) [GSK1323434],0,7,3,0,0,41,0,82,0,6
CC(=O)Nc1cn2nc(Oc3cccc(NC(=O)c4cccc(C(F)(F)F)c4)c3)ccc2n1,0,0,0,22,19,0,91.7,36,90,0
Cc1ccc(O)cc1Nc1ccnc2cc(-c3ccc(CN4CCCCC4)o3)ccc12 [GW557777],7,67,29,7,0,29,0,2,3,0
CSc1ccc(NC2=C(c3ccc(Cl)cc3)C(=O)NC2=O)cc1 [SB-317658],0,0,1,29,37,12,1,16,17,1

SMILES,%Inh (MAP3K15) [%],%Inh (MAP3K1) [%],%Inh (MAP3K2) [%],%Inh (MAP3K3) [%],%Inh (MAP3K4) [%],%Inh (MAP4K2) [%],%Inh (MAP4K3) [%],%Inh (MAP4K4) [%],%Inh (MAP4K5) [%],%Inh (MAPKAPK2) [%]
Cn1cc(-c2cnc(N)c3c(-c4ccc5c(c4)CCN5C(=O)Cc4ccccc4)csc23)cn1 [GSK2593074],35,4,75,64,82,36,97.6,0,98.8,0
CCNC(=O)/C=C/c1n[nH]c2cc(Sc3ccccc3C(=O)NC)ccc12,5,38,20,30,3,30,65,39,24,12
NCCC(NC(=O)c1cc(Br)c(-c2ccnc3[nH]ccc23)s1)c1ccccc1.O=C(O)C(F)(F)F.O=C(O)C(F)(F)F (centres unmarked) [GSK1307810],65,16,38,2,0,23,15,45,0,0
Nc1ncc(-c2cn[nH]c2)c2scc(-c3ccc4c(c3)CCN4C(=O)Cc3ccccc3)c12 [GSK2593067],22,24,91,79,86,87,98.9,27,99.6,0
Cc1cccc(Nc2nc(NCCN)ncc2C(N)=O)c1 [GSK1292139],0,4,62,31,22,98.4,32,83,26,2
O=C(O)C(F)(F)F.O=c1[nH]ccc2nc(N[C@@H]3CCNC3)nc(Nc3ccc4c(c3)S(=O)(=O)CC4)c12 [GSK2181306],49,28,85,76,34,100,96,92.6,95.6,33
Cc1ccc(Nc2ccnc(Nc3ccc(C)c(F)c3)n2)cc1O.Cl [GW582868],0,2,0,0,40,0,96.8,5,2,0
COc1ccc(NC(=O)c2ccoc2)cc1-c1ccc(C(=O)NCC2CC2)cc1 [GW810437],4,13,9,0,6,10,0,0,7,0
CC(C)c1nc(-c2cccc(NS(=O)(=O)c3c(F)cccc3F)c2)c(-c2ccnc(Nc3ccc(N4CCOCC4)nc3)n2)s1.Cl [GSK1723980],7,13,28,71,28,0,47,0,48,0
O=C(O)C(F)(F)F.O=c1[nH]ccc2nc(N[C@@H]3CCNC3)nc(Nc3cc(Cl)cc(Cl)c3)c12 [GSK2188764],26,24,81,78,19,99.9,77,94.1,76,31
COC(=O)Nc1nc2ccc(Oc3ccc(NC(=O)Nc4cc(C(F)(F)F)ccc4F)cc3)cc2[nH]1.Cl [GW654607],0,25,0,0,23,1,0,22,11,29
O=C(Nc1n[nH]c2nc(-c3ccccc3O)ccc12)C1CC1 [SB-711880],0,0,19,4,0,0,44,58,0,0
Cc1ccc(-c2ccc3occ(-c4ccc(S(C)=O)cc4)c3c2)nn1 (centres unmarked),0,0,0,0,0,0,0,0,0,0
CN(c1ccc2c(c1)nc(NCc1ccccc1)n2C)c1ccnc(Nc2ccc(CS(C)(=O)=O)cc2)n1.Cl [GW811603],13,0,0,56,0,0,33,2,0,0
Cc1nn2c(=O)cc(N3CCO[C@H](C)C3)nc2n1Cc1cccc(Cl)c1Cl [GSK2373693],22,66,7,0,4,0,4,17,10,12
O=C(Nc1n[nH]c2cc(-c3cccs3)ccc12)C1CC1 [SB-731284],57,52,34,44,0,9,0,13,0,0
N#Cc1cnc2cc(-c3cnc(CNCCN4CCOCC4)s3)ccc2c1Nc1ccc(Oc2ccccc2)cc1 [GW664114],0,19,65,86,99.2,71,98.9,98.1,99.6,14
c1ccc(Oc2ccc(Nc3ccnc4cc(-c5ccc(CN6CCCCC6)o5)ccc34)cc2)nc1 [GW567143],18,8,0,0,0,0,0,13,81,3
O=C(Nc1n[nH]c2nc(-c3ccccc3)ccc12)C1CC1 [SB-708999],3,17,6,0,28,0,1,53,12,4
CCOc1nccc(-c2c(-c3ccc(F)cc3)ncn2C2CCNCC2)n1 [SB-249175],57,42,10,7,11,100,0,31,27,0
O=C(Nc1c(F)cccc1F)c1cc(C(=O)c2ccccc2F)c[nH]1 [GSK1326180],0,0,0,0,42,0,0,19,0,8
Cc1ccc(NC(=O)c2cccc(N3CCCCC3)c2)cc1-c1ccc(C(=O)NCC2CC2)cc1 [GSK1917008],11,17,0,0,28,5,80,16,22,18

SMILES,%Inh (MAP3K15) [%],%Inh (MAP3K1) [%],%Inh (MAP3K2) [%],%Inh (MAP3K3) [%],%Inh (MAP3K4) [%],%Inh (MAP4K2) [%],%Inh (MAP4K3) [%],%Inh (MAP4K4) [%],%Inh (MAP4K5) [%],%Inh (MAPKAPK2) [%]
CN(C)CCOc1ccc(-c2cc(-c3ccc(Cl)c(O)c3)c(-c3ccncc3)[nH]2)cc1.Cl.Cl [SB-684387],50,0,0,0,17,27,0,22,3,12
Cn1cc(-c2ccc3c(c2)CCN3C(=O)Cc2cc(F)cc(C(F)(F)F)c2)c2c(N)ncnc21 [GSK2635225],0,3,33,12,41,0,25,0,31,10
Cc1cc(-c2ccnc(Nc3cccc(C#N)c3)n2)cc(C)c1O [GSK1440913],0,22,2,1,18,30,18,76,12,0
Cc1cccc(Nc2nc(N[C@H]3CCCC[C@H]3N)ncc2C(N)=O)c1.Cl [GSK986310],16,17,84,71,0,98.4,31,74,34,19
Cl.N#CCc1ccc(Nc2nccc(Nc3ccc(Oc4ccccc4)cc3)n2)cc1 [GW639905],21,11,0,0,10,0,0,99.1,100,0
Cc1ccc(NC(=O)c2ccnc(N3CCCCC3)c2)cc1-c1ccc(C(=O)NCC2CC2)cc1 [GW775610],0,0,0,0,0,0,11,0,26,12
CN(C)c1ncnc2nc[nH]c12 [SKF-31736],37,11,16,0,0,0,0,0,0,0
Nc1ncnc2scc(-c3ccc(NC(=O)Cc4cc(F)ccc4F)cc3)c12.O=C(O)C(F)(F)F [SB-731254-M],24,10,82,63,22,16,54,1,70,35
N#CC1(c2cccc(C(=O)Nc3cccc(Oc4ccc5nc(NC(=O)C6CC6)sc5n4)c3)c2)CC1,0,0,22,0,19,0,58,68,50,0
Cc1cc(-c2c(-c3ccc(F)cc3)ncn2CCCN2CCOCC2)nc(N)n1 [SB-222517],0,24,30,0,15,0,5,0,0,0
COC(=O)Nc1nc2ccc(Oc3ccc(CC(=O)Nc4cc(C(F)(F)F)ccc4F)cc3)cc2[nH]1 [GW680903],0,0,0,0,8,0,0,0,0,20
Cl.O=C(Nc1ccc(Oc2ccc3[nH]c(NC(=O)c4ccco4)nc3c2)cc1)Nc1cc(C(F)(F)F)ccc1F [GW683134],0,27,7,0,0,0,17,24,32,93
Cl.Cl.NC(CNC(=O)c1cc(Br)c(-c2ccnc3[nH]ccc23)s1)c1ccccc1 (centres unmarked) [GSK1322949],16,14,27,15,3,56,20,53,4,0
COc1cc(Nc2nccc(N3CCC(NC(=O)Nc4ccc5c(c4)OCO5)C3)n2)cc(OC)c1OC (centres unmarked) [GSK1379766],0,8,0,0,29,17,0,0,0,0
CC(C)c1nc(-c2ccc(F)c(NS(=O)(=O)c3c(F)cccc3F)c2)c(-c2ccnc(Nc3ccc(N4CCOCC4)nc3)n2)s1 [GSK1804250],26,17,13,0,23,8,22,4,58,14
COC(=O)Nc1nc2cc(Oc3ccc(NC(=O)Nc4cccc(SC)c4)cc3)ccc2[nH]1.Cl [GW697999],0,15,1,0,0,0,0,0,0,0
Cc1ccc(NC(=O)c2ccc(Cl)c(Cl)c2)cc1-c1ccc(C(=O)Nc2ccncc2)cc1 [GSK1398460],0,8,1,0,45,0,0,1,0,15
COc1cccc(C2=C(Nc3cccc(O)c3)C(=O)NC2=O)c1 [SB-390771],0,0,12,0,38,8,0,4,0,17
CS(=O)(=O)c1cccc(CNc2nc(Nc3ccc4c(c3)CCC(=O)N4)ncc2C(F)(F)F)c1,0,0,62,46,81,0,0,41,0,0
CCNc1nccc(-c2c(-c3ccc(F)cc3)ncn2C2CCN(C)CC2)n1,0,0,0,0,0,0,0,0,0,0
COc1cc(Nc2ccnc3cc(-c4ccncc4)ccc23)cc(OC)c1OC.Cl [GW494610],7,8,25,30,0,13,0,83,55,13
